Results taken from PubChem BioAssay.
The list shows a part of the results. Calls of active or inactive are those of the source.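 The calls were made as follows, unless noted: active = inhibition above 50%; inactive = the rest.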

Legend:
[1] = target: Regulator of G-protein signaling 16 (Homo sapiens) (UniProt O15492); test: modulators of RGS–Galpha-o binding, primary screen, biochemical, multiplexed beads, flow cytometry, RGS4/7/8/16/19 (AID 1504); details: multiplexed bead flow cytometry, measured here: RGS16 interaction, at 10 µM;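 also: fluorescently labeled Galpha-o bound to GDP with aluminium fluoride binding biotinylated RGS beads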
[2] = target: Regulator of G-protein signaling 19 (Homo sapiens) (UniProt P49795); test: as above; details: multiplexed bead flow cytometry, measured here: RGS19 interaction, at 10 µM
[3] = target: Regulator of G-protein signaling 7 (Homo sapiens) (UniProt P49802); test: as above; details: multiplexed bead flow cytometry, measured here: RGS7 interaction, at 10 µM
[4] = target: Regulator of G-protein signaling 8 (Homo sapiens) (UniProt P57771); test: as above; details: multiplexed bead flow cytometry, measured here: RGS8 interaction, at 10 µM
[5] = disruption of biotin probe capture by avidin, counter-screen for RGS protein interaction modulators, biochemical, flow cytometry, bead-based (AID 1783); details: streptavidin beads, fluorescein-biotin binding; at 10 µM, stronger effect = higher value;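 also: median green fluorescence of gated singlet beads compared with DMSO control wells; 0% = DMSO wells and 100% = complete loss of bead fluorescence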
[6] = target: Guanine nucleotide-binding protein G(o) subunit alpha (Homo sapiens) (UniProt P09471); test: RGS8-Galphao binding modulators, confirmation, biochemical, multiplexed bead flow cytometry, single concentration (AID 1836; in the data active = binding response below about 72% or above about 130%; inactive = in between;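 also: Galphao activated as GDP AlF4 complex before binding bead RGS8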); details: bead-based flow cytometry RGS8-Galphao binding, fluorescence; at 10 µM; actives lie on both sides
[7] = target: Guanine nucleotide-binding protein G(o) subunit alpha (Homo sapiens) (UniProt P09471); test: RGS7-Galphao binding modulators, confirmation, biochemical, multiplexed bead flow cytometry, single concentration (AID 1837; in the data active = response below about 75% or above about 130%; inactive = in between;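 also: fluorescent Galphao activated with GDP and aluminum fluoride binding bead-coupled RGS7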); details: bead-based flow cytometry RGS7-Galphao binding; at 10 µM; actives lie on both sides
[8] = target: Regulator of G-protein signaling 16 (Homo sapiens) + Guanine nucleotide-binding protein G(o) subunit alpha (Homo sapiens) (UniProt O15492+P09471); test: modulators of RGS16-Galphao protein binding, confirmation, biochemical, single concentration, multiplexed bead flow cytometry (AID 1838; in the data active = response below about 74% or above about 130%; inactive = in between;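 also: Galphao activated as the GDP aluminium fluoride complex binding bead-coupled RGS16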); details: bead-based flow cytometry, at 10 µM, actives lie on both sides
[9] = target: Guanine nucleotide-binding protein G(o) subunit alpha (Homo sapiens) (UniProt P09471); test: modulators of RGS4-Galphao protein binding, confirmation, biochemical, single concentration, multiplexed bead flow cytometry (AID 1840; in the data active = binding response below about 74% or above about 130%; inactive = in between); details: at 10 µM, actives lie on both sides
[10] = target: Guanine nucleotide-binding protein G(o) subunit alpha (Homo sapiens) + Regulator of G-protein signaling 19 (Homo sapiens) (UniProt P09471+P49795); test: regulators of RGS19-Galphao binding, confirmation, biochemical, single point, multiplexed bead flow cytometry (AID 1841; in the data active = response below about 50% or above about 160%; inactive = in between;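 also: 100% = no compound control and 0% = blank background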); details: bead-based flow cytometry RGS19-Galphao binding; at 10 µM; actives lie on both sides
Sequence of Guanine nucleotide-binding protein G(o) subunit alpha (Homo sapiens) + Regulator of G-protein signaling 19 (Homo sapiens) (P09471 whole entry, looked up): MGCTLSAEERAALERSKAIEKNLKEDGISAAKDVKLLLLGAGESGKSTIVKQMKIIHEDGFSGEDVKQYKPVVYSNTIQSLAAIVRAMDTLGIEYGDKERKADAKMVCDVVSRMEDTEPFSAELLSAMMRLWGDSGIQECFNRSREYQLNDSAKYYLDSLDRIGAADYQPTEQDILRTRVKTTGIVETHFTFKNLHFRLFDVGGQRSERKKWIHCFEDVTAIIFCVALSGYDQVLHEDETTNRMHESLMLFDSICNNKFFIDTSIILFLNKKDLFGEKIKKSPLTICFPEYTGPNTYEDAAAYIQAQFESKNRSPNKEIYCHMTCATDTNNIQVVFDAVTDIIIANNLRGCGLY
Sequence of Guanine nucleotide-binding protein G(o) subunit alpha (Homo sapiens) + Regulator of G-protein signaling 19 (Homo sapiens) (P49795 whole entry, looked up): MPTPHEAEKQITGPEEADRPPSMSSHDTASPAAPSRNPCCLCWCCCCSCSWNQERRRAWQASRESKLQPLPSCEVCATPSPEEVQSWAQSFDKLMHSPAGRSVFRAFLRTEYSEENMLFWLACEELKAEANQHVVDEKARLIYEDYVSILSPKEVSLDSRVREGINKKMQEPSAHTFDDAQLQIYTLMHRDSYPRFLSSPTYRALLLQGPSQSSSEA

Sequence of Regulator of G-protein signaling 16 (Homo sapiens) + Guanine nucleotide-binding protein G(o) subunit alpha (Homo sapiens) (O15492 whole entry, looked up): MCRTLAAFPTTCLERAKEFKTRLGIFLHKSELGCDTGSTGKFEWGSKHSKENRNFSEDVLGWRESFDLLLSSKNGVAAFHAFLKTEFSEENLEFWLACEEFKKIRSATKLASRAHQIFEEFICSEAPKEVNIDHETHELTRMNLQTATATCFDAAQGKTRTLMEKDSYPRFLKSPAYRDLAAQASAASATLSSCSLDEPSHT
Sequence of Regulator of G-protein signaling 16 (Homo sapiens) + Guanine nucleotide-binding protein G(o) subunit alpha (Homo sapiens) (P09471 whole entry, looked up): as the sequence (P09471 whole entry, looked up) above
Sequence of Guanine nucleotide-binding protein G(o) subunit alpha (Homo sapiens) (P09471 whole entry, looked up): as above

| SMILES | RGS16–Galpha-o binding response [1] | RGS19–Galpha-o binding response [2] | RGS7–Galpha-o binding response [3] | RGS8–Galpha-o binding response [4] | inhibition [5] | binding response (% of control) [6] | response (percent of control binding) [7] | response (% of control binding) [8] | binding response (% of control) [9] | response (percent of control binding) [10] |
| --- | --- | --- | --- | --- | --- | --- | --- | --- | --- | --- |
| Cc1ccc(-n2c(SCC(=O)Nc3ncc(Cl)cc3Cl)nc3ccccc32)cc1 | 13.7% | 134% | 83.7% | 76.9% | 1% (inactive) | 103% (inactive) | 105% (inactive) | 103% (inactive) | 104% (inactive) | 113% (inactive) |
| Cc1ccc(S(=O)(=O)NCC(=O)OCC(=O)N2CCc3ccccc32)cc1 | 604% | 93.8% | 139% | 117% | -1.7% (inactive) | 102% (inactive) | 99.5% (inactive) | 98.9% (inactive) | 99.7% (inactive) | 97.4% (inactive) |
| CCC(=O)N1CCC(C(N)=O)(N2CCCCC2)CC1 | 417% | 90.3% | 161% | 163% | 2% (inactive) | 93.5% (inactive) | 90.7% (inactive) | 94.8% (inactive) | 94.8% (inactive) | 88.3% (inactive) |
| NC(=O)Cc1ccc2sc(-c3ccccc3)nc2c1 | 23.6% | 149% | 92.4% | 84% | -0.3% (inactive) | 98.7% (inactive) | 43.6% (active) | 80% (inactive) | 55.9% (active) | 78.6% (inactive) |
| Cn1c(=O)c2c(n(Cc3ccccc3)c1=O)NC(=O)C2CC(=O)N1CCc2ccccc2C1 (configuration not stated) | -1.02% | 241% | 13.5% | 12.1% | 0.9% (inactive) | 100% (inactive) | 112% (inactive) | 95.4% (inactive) | 105% (inactive) | 102% (inactive) |
| Cc1ccc(C)c(OCC(=O)N2CCN(C(=O)c3ccco3)CC2)c1 | 24.4% | 113% | 89.8% | 88.5% | 2.8% (inactive) | 104% (inactive) | 104% (inactive) | 107% (inactive) | 106% (inactive) | 110% (inactive) |
| CC(C)Cc1nc(Nc2ccc(S(=O)(=O)N3CCCC3)cc2)c2nnn(Cc3ccccc3)c2n1 | 260% | 48.9% | 137% | 141% | 1.3% (inactive) | 94.8% (inactive) | 91.8% (inactive) | 91.9% (inactive) | 90.6% (inactive) | 95.9% (inactive) |
| O=C(CN1CCOCC1)Nc1ccccc1 | 297% | 103% | 112% | 145% | 2.3% (inactive) | 97.1% (inactive) | 92.3% (inactive) | 94.4% (inactive) | 97.7% (inactive) | 97.1% (inactive) |
| CCOc1ccccc1NC(=O)c1cc(S(=O)(=O)N2CCC3(CC2)OCCO3)ccc1F | 4.15% | 139% | 15.2% | 33% |  |  |  |  |  |  |
| Cc1cccc(S(=O)(=O)CC(=O)Nc2nc(-c3ccccc3)cs2)c1 | 239% | 101% | 130% | 118% | 1.7% (inactive) | 101% (inactive) | 106% (inactive) | 98.5% (inactive) | 103% (inactive) | 105% (inactive) |
| CN(C)S(=O)(=O)Oc1ccccc1C(=O)Nc1ccccc1Cl | 100% | 70.6% | 223% | 97.6% | -0.2% (inactive) | 97.3% (inactive) | 101% (inactive) | 100% (inactive) | 98.9% (inactive) | 83.3% (inactive) |
| CN1CCN(C(CNS(=O)(=O)c2cccs2)c2cccnc2)CC1 (configuration not stated) | -5.62% | 168% | -9.98% | 10.6% |  |  |  |  |  |  |
| CCCn1nnnc1NC(=O)COc1ccc(Cl)cc1C | 2.27% | -359% | 17.1% | 11.9% |  |  |  |  |  |  |
| Cc1cc(C)nc(/N=C2\NC(=O)CC(C(=O)O)N2c2ccc(Cl)cc2Cl)n1 (configuration not stated) | 99.8% | 104% | 170% | 107% | 0.1% (inactive) | 102% (inactive) | 101% (inactive) | 102% (inactive) | 102% (inactive) | 101% (inactive) |
| Oc1ccc(N=Nc2nccs2)c(O)c1 | -16.2% | 158% | 270% | 6.26% | -1.7% (inactive) | 99% (inactive) | 96.5% (inactive) | 97.6% (inactive) | 98.7% (inactive) | 99.6% (inactive) |
| CCOC(=O)C1=C(c2ccccc2)N=C2SCC(=O)N2C1c1ccc(O)c(OC)c1 (configuration not stated) | 222% | -290% | 122% | 144% | 0% (inactive) | 109% (inactive) | 108% (inactive) | 110% (inactive) | 106% (inactive) | 104% (inactive) |
| FC(F)Oc1ccccc1C1CC(c2ccc(Br)s2)Nc2ncnn21 (configuration not stated) | 215% | -1720% | 163% | 111% | 2.6% (inactive) | 99.3% (inactive) | 98% (inactive) | 97.2% (inactive) | 95.9% (inactive) | 96% (inactive) |
